Source: the supplement of paper PMC12636033
± gives the standard deviation of the averaged measurements. In all, about 33,000 sequences were measured (“E-score (rank enrichment, -0.5 to 0.5)”: median about -0.0028, highest 2% from about 0.23 on). This excerpt belongs to a sample that is enriched for the highest values.

System: 2Sb-muMax20 (muMax20 with two 1,3-bis(methyl)benzene Cys staples, A13C/A17C and Q88C/A92C, C-terminal Lys)
Experiment: PBM 8-mer E-score (E-score (rank enrichment, -0.5 to 0.5)); higher = stronger preferential binding
Procedure: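 Protein binding microarray (universal PBM chip covering all 10-mers in fixed probe flanks) with chemically synthesized human Max(13-93) bHLH-LZ analogs (not full-length Max) bearing noncanonical residues (hArg, Tha, Aib, Nle at 65) and aromatic Cys staples. Read-out per 8-mer (and its reverse complement): E-score (rank-based enrichment, -0.5 to 0.5) and Z-score of median probe intensity.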

Question: Which “PBM 8-mer E-score” value does the source give for TATCAACA here?
Answer: 0.0969 ± 0.067

Question: With CAAACAAA as the sequence, how does the “PBM 8-mer E-score” value read?
Answer: 0.0981 ± 0.0047

Question: With AGGAAACA as the sequence, how does the “PBM 8-mer E-score” value read?
Answer: 0.0889 ± 0.046

Question: AATGCGTA was tested. Which “PBM 8-mer E-score” value did it give?
Answer: 0.192 ± 0.017

Question: ATAAATAT was tested. Which “PBM 8-mer E-score” value did it give?
Answer: 0.239 ± 0.042

Question: How did the “PBM 8-mer E-score” value turn out when GCGCTGAC was run?
Answer: 0.0819 ± 0.0047

Question: Which “PBM 8-mer E-score” value does the source give for CGTGGGAC here?
Answer: 0.0245 ± 0.068

Question: For CTCCCCAG, which “PBM 8-mer E-score” value is on record?
Answer: 0.162 ± 0.085

Question: AAGGCAAT was tested. Which “PBM 8-mer E-score” value did it give?
Answer: 0.0342 ± 0.0041

Question: With AACAAAAT as the sequence, how does the “PBM 8-mer E-score” value read?
Answer: 0.275 ± 0.042

Question: How did the “PBM 8-mer E-score” value turn out when TTCCCCAA was run?
Answer: 0.32 ± 0.021

Question: How did the “PBM 8-mer E-score” value turn out when GTTGTCTA was run?
Answer: -0.0541 ± 0.029

Question: How did the “PBM 8-mer E-score” value turn out when AAACCTAG was run?
Answer: 0.000475 ± 0.031

Question: How did the “PBM 8-mer E-score” value turn out when ATTCAGAG was run?
Answer: -0.21 ± 0.046

Question: For CACCTCAA, which “PBM 8-mer E-score” value is on record?
Answer: -0.0623 ± 0.06

Question: CTGCATAC was tested. Which “PBM 8-mer E-score” value did it give?
Answer: 0.0495 ± 0.019

Question: ACGCCCCT was tested. Which “PBM 8-mer E-score” value did it give?
Answer: 0.109 ± 0.11

Question: With ATGGGGTA as the sequence, how does the “PBM 8-mer E-score” value read?
Answer: 0.249 ± 0.034

Question: How did the “PBM 8-mer E-score” value turn out when TATCAAGA was run?
Answer: 0.188 ± 0.043

Question: TCTTTCAA was tested. Which “PBM 8-mer E-score” value did it give?
Answer: 0.0646 ± 0.0097

Question: For ATGAATGG, which “PBM 8-mer E-score” value is on record?
Answer: 0.297 ± 0.033

Question: ATTAGTTG was tested. Which “PBM 8-mer E-score” value did it give?
Answer: 0.205 ± 0.022

Question: ATATACTA was tested. Which “PBM 8-mer E-score” value did it give?
Answer: 0.2955 ± 0.0011

Question: With GTATTACA as the sequence, how does the “PBM 8-mer E-score” value read?
Answer: 0.253 ± 0.024

Question: CCCGCCAC was tested. Which “PBM 8-mer E-score” value did it give?
Answer: 0.239 ± 0.034

Question: ATGGCGCG was tested. Which “PBM 8-mer E-score” value did it give?
Answer: 0.0718 ± 0.02

Question: Which “PBM 8-mer E-score” value does the source give for GAAATCAC here?
Answer: 0.0559 ± 0.039

Question: How did the “PBM 8-mer E-score” value turn out when ACGGAGAA was run?
Answer: 0.18 ± 0.029

Question: Which “PBM 8-mer E-score” value does the source give for CTTAACTC here?
Answer: 0.0502 ± 0.01

Question: For TGCCCGAA, which “PBM 8-mer E-score” value is on record?
Answer: -0.0214 ± 0.05

Question: Which “PBM 8-mer E-score” value does the source give for ATTGCATG here?
Answer: 0.13 ± 0.006

Question: GCCAAATA was tested. Which “PBM 8-mer E-score” value did it give?
Answer: 0.136 ± 0.0084

Question: CAATGGGA was tested. Which “PBM 8-mer E-score” value did it give?
Answer: 0.0389 ± 0.029

Question: With CAAATTGG as the sequence, how does the “PBM 8-mer E-score” value read?
Answer: 0.0841 ± 0.087

Question: With TTAAAGAA as the sequence, how does the “PBM 8-mer E-score” value read?
Answer: 0.125 ± 0.032

Question: For AATAGAGC, which “PBM 8-mer E-score” value is on record?
Answer: 0.0926 ± 0.04

Question: Which “PBM 8-mer E-score” value does the source give for TGGGGTAA here?
Answer: 0.266 ± 0.033

Question: How did the “PBM 8-mer E-score” value turn out when AAGTATTA was run?
Answer: 0.157 ± 0.094

Question: With TGAAACAA as the sequence, how does the “PBM 8-mer E-score” value read?
Answer: 0.261 ± 0.053

Question: For ATCGCCAA, which “PBM 8-mer E-score” value is on record?
Answer: -0.0483 ± 0.083

Question: Which “PBM 8-mer E-score” value does the source give for AATAGCTA here?
Answer: 0.244 ± 0.0096

Question: For AGAAATGA, which “PBM 8-mer E-score” value is on record?
Answer: -0.0864 ± 0.0095

Question: With ATTTTACG as the sequence, how does the “PBM 8-mer E-score” value read?
Answer: 0.126 ± 0.054

Question: For CCCCTTCA, which “PBM 8-mer E-score” value is on record?
Answer: 0.294 ± 0.014

Question: With ACGGCAGC as the sequence, how does the “PBM 8-mer E-score” value read?
Answer: -0.302 ± 0.045

Question: How did the “PBM 8-mer E-score” value turn out when AGTAGCAC was run?
Answer: 0.0432 ± 0.033

Question: Which “PBM 8-mer E-score” value does the source give for GACCAGAC here?
Answer: -0.231 ± 0.026

Question: Which “PBM 8-mer E-score” value does the source give for ACACCGGG here?
Answer: -0.119 ± 0.096

Question: With GACGTGTA as the sequence, how does the “PBM 8-mer E-score” value read?
Answer: -0.0568 ± 0.059

Question: Which “PBM 8-mer E-score” value does the source give for GATAGCCC here?
Answer: 0.0239 ± 0.026

Question: CACCATTA was tested. Which “PBM 8-mer E-score” value did it give?
Answer: -0.044 ± 0.042

Question: CAGTAAGG was tested. Which “PBM 8-mer E-score” value did it give?
Answer: -0.0281 ± 0.052

Question: How did the “PBM 8-mer E-score” value turn out when CATACGAG was run?
Answer: 0.039 ± 0.023

Question: Which “PBM 8-mer E-score” value does the source give for ATTGGGGC here?
Answer: 0.284 ± 0.0076

Question: With CGTTGCTA as the sequence, how does the “PBM 8-mer E-score” value read?
Answer: 0.237 ± 0.019

Question: AATTCCCA was tested. Which “PBM 8-mer E-score” value did it give?
Answer: 0.251 ± 0.056

Question: How did the “PBM 8-mer E-score” value turn out when GGGAAGGA was run?
Answer: 0.0711 ± 0.073

Question: For ATCGTTAG, which “PBM 8-mer E-score” value is on record?
Answer: -0.0184 ± 0.067

Question: For AGTGCTGC, which “PBM 8-mer E-score” value is on record?
Answer: -0.166 ± 0.021

Question: GTCGCGAC was tested. Which “PBM 8-mer E-score” value did it give?
Answer: 0.291 ± 0.0036

Question: How did the “PBM 8-mer E-score” value turn out when CTCCCCTC was run?
Answer: 0.147 ± 0.072

Question: How did the “PBM 8-mer E-score” value turn out when GTGTACAA was run?
Answer: 0.216 ± 0.039

Question: With ATAAGAAA as the sequence, how does the “PBM 8-mer E-score” value read?
Answer: 0.144 ± 0.013

Question: For AATTGTAC, which “PBM 8-mer E-score” value is on record?
Answer: 0.2375 ± 0.0016

Question: How did the “PBM 8-mer E-score” value turn out when ATTTTATA was run?
Answer: 0.206 ± 0.038

Question: How did the “PBM 8-mer E-score” value turn out when CTATAAGA was run?
Answer: 0.0167 ± 0.02

Question: For AAGGCCCG, which “PBM 8-mer E-score” value is on record?
Answer: -0.159 ± 0.055

Question: How did the “PBM 8-mer E-score” value turn out when GCCACCCA was run?
Answer: -0.0786 ± 0.049

Question: Which “PBM 8-mer E-score” value does the source give for AGGGCGGC here?
Answer: -0.161 ± 0.057

Question: For AGTATTAG, which “PBM 8-mer E-score” value is on record?
Answer: 0.147 ± 0.0055

Question: For ATGCATTG, which “PBM 8-mer E-score” value is on record?
Answer: 0.133 ± 0.0027

Question: With AACAATTA as the sequence, how does the “PBM 8-mer E-score” value read?
Answer: 0.2791 ± 0.0017

Question: Which “PBM 8-mer E-score” value does the source give for ACCCGTAA here?
Answer: -0.0543 ± 0.035

Question: ACATGGGG was tested. Which “PBM 8-mer E-score” value did it give?
Answer: 0.267 ± 0.045

Question: With ACCTCCGG as the sequence, how does the “PBM 8-mer E-score” value read?
Answer: -0.194 ± 0.037

Question: For ACCCCAGA, which “PBM 8-mer E-score” value is on record?
Answer: 0.156 ± 0.044

Question: Which “PBM 8-mer E-score” value does the source give for ATGAACGG here?
Answer: -0.111 ± 0.0086

Question: CCTAATTA was tested. Which “PBM 8-mer E-score” value did it give?
Answer: 0.0703 ± 0.012

Question: TACAGAAA was tested. Which “PBM 8-mer E-score” value did it give?
Answer: 0.256 ± 0.021

Question: With CCTACGCG as the sequence, how does the “PBM 8-mer E-score” value read?
Answer: 0.0631 ± 0.019

Question: How did the “PBM 8-mer E-score” value turn out when GCCGCCCA was run?
Answer: -0.145 ± 0.07

Question: Which “PBM 8-mer E-score” value does the source give for AGGGGTGA here?
Answer: 0.16 ± 0.05

Question: With ACAATAAA as the sequence, how does the “PBM 8-mer E-score” value read?
Answer: 0.157 ± 0.082

Question: For ATCAATTC, which “PBM 8-mer E-score” value is on record?
Answer: 0.0558 ± 0.082

Question: GCGTATGA was tested. Which “PBM 8-mer E-score” value did it give?
Answer: 0.0375 ± 0.06

Question: For GCCCGCCA, which “PBM 8-mer E-score” value is on record?
Answer: 0.0111 ± 0.022
